Counter-ions that a name gives are not always drawn.

As usually defined, the AC50 is the midpoint of the concentration-response curve, whichever way the signal moves.

The test system of the experiment is thyroid hormone receptor (endogenous TRα and TRβ). Set-up: species or system GH3-TRE-Luc (rat pituitary); GH3-TRE-Luc luciferase reporter, antagonist mode against 1 nM T3, loss of signal, qHTS. Conditions: read-out: Average AC50 (uM) GH3-TRE-Antag, antagonist mode, 1 nM T3, no GH3 cytotoxicity hit.
`CO[C@@H]1[C@H](OC(=O)NC(=O)CCl)CC[C@]2(CO2)[C@H]1[C@@]1(C)O[C@@H]1CC=C(C)C` [o-(Chloroacetylcarbamoyl)fumagillol]: the half-maximal activity concentration (AC50) was 4.57 µM.

As to `CN(C)C(=O)Nc1ccc(Oc2ccc(Cl)cc2)cc1` [Chloroxuron], the AC50 was 64.2 µM.

As for `OCCN(CCO)c1nc(N2CCCCC2)c2nc(N(CCO)CCO)nc(N3CCCCC3)c2n1` [Dipyridamole], the concentration at half-maximal activity (AC50) turned out to be 24.3 µM.

Take `CCCN(CCC)C(=O)Cc1c(-c2ccc(Cl)cc2)nc2ccc(Cl)cn12` [Alpidem]: the AC50 was found to be 25.1 µM.

As for `COC(=O)Nc1ccc(Cl)c(Cl)c1` [Swep], the AC50 was greater than 90 µM.

For the molecule `CCCOc1ccc(S(=O)(=O)N2CCN(CC)CC2)cc1-c1nc2c(CC)n(Cc3ccccn3)nc2c(=O)[nH]1` [UK-343664], the AC50 came out at 76.4 µM.

As for `CN1CCN2c3ncccc3Cc3ccccc3C2C1` (centres unmarked) [Mirtazapine], the AC50 stood at 15.4 µM.

Consider `CCCCCCCCCCCCCOS(=O)(=O)O` [Sodium tridecyl sulfate], for which the half-maximal activity concentration (AC50) turned out to be 67.6 µM.

For the molecule `CC(Oc1ccc(Oc2ncc(C(F)(F)F)cc2Cl)cc1)C(=O)O` (centres unmarked) [Haloxyfop], the AC50 turned out to be 58.9 µM.

As for `CCCCCC(C=O)=Cc1ccccc1` [Pentylcinnamaldehyde], the AC50 is greater than 50 µM.

Take `Nc1cc(S(=O)(=O)O)cc2cc(S(=O)(=O)O)cc(O)c12` [Monosodium 8-amino-1-naphthol-3,6-disulfonate monohydrate]: the AC50 was 52.6 µM.

Regarding `CC(C)(C)c1ccc2c(S(=O)(=O)O)c(C(C)(C)C)ccc2c1` [Sodium dibunate], the concentration at half-maximal activity (AC50) is greater than 50 µM.

In the case of `CCCCc1c(C)nc(NCC)nc1OS(=O)(=O)N(C)C` [Bupirimate], the AC50 was greater than 90 µM.

In the case of `c1ccc(-c2nc[nH]c2-c2ccccc2)cc1` [4,5-Diphenylimidazole], the AC50 turned out to be 24.1 µM.

Regarding `[H]/N=C(\N/C(=N/[H])Nc1ccc(Cl)cc1)NC(C)C` [Proguanil hydrochloride], the AC50 stood at 2.32 µM.

Consider `C[C@]12CCC(=O)C=C1C=C[C@@H]1[C@@H]2CC[C@@]2(C)[C@H]1CC[C@@]21CCC(=O)O1` [Canrenone], for which the AC50 is 34.1 µM.

Turning to `C[C@]12CC[C@@H]3c4ccc(O)cc4CC[C@H]3[C@@H]1CC[C@@H]2O` [17beta-Estradiol], the AC50 came out at 31.7 µM.

Turning to `Cn1cnc([N+](=O)[O-])c1Sc1ncnc2[nH]cnc12` [Azathioprine], the AC50 is greater than 50 µM.

`O=C(O)Cc1sc(-c2ccccc2)nc1-c1ccc(Cl)cc1` [Fentiazac]: the half-maximal activity concentration (AC50) was greater than 50 µM.

On to `CCN(CC)CCO[C@H]1CC[C@@]2(C)C(=CC[C@@H]3[C@@H]2CC[C@]2(C)C(=O)CC[C@@H]32)C1` [3beta-(2-Diethylaminoethoxy)androst-5-en-17-one hydrochloride], for which the AC50 was 22.5 µM.

Consider `Nc1ccc(N)c(Cl)c1` [2-Chloro-1,4-diaminobenzene sulfate], for which the AC50 turned out to be 50.5 µM.

As for `O=C(Nc1ccc([N+](=O)[O-])cc1)Nc1ccc([N+](=O)[O-])cc1` [4,4'-Dinitrodiphenylurea], the AC50 is 0.491 µM.

As to `CC1(C)[C@H](/C=C(\Cl)C(F)(F)F)[C@@H]1C(=O)O[C@@H](C#N)c1cccc(Oc2ccccc2)c1` [?-Cyhalothrin], the AC50 was found to be 33.9 µM.

Turning to `Cc1cc(O)c2c(O)c3c(O)cccc3cc2c1` [Chrysarobin], the concentration at half-maximal activity (AC50) was 28.1 µM.

As to `CC(=O)Nc1ccn(C2COC(COC(=O)c3ccccc3)O2)c(=O)n1` (centres unmarked) [{4-[4-(Acetylamino)-2-oxopyrimidin-1(2H)-yl]-1,3-dioxolan-2-yl}methyl benzoate], the half-maximal activity concentration (AC50) was found to be 11.4 µM.

As to `COc1cc([C@@H]2c3cc4c(cc3[C@@H](O[C@@H]3O[C@@H]5CO[C@@H](C)O[C@H]5[C@H](O)[C@H]3O)[C@H]3COC(=O)[C@H]23)OCO4)cc(OC)c1OP(=O)(O)O` [Etoposide phosphate], the AC50 worked out at 21 µM.

As for `O=C(COc1ccc(Cl)cc1)OCCNC12CC3CC(CC(C3)C1)C2` [Adafenoxate], the concentration at half-maximal activity (AC50) was determined as 26 µM.

In the case of `C[C@@H]1C[C@H]2[C@@H]3C[C@H](F)C4=CC(=O)C(Cl)=C[C@]4(C)[C@@]3(F)[C@@H](O)C[C@]2(C)[C@@]1(O)C(=O)CO` [Halometasone hydrate], the AC50 was found to be 33.2 µM.

Consider `CCCCCOC(=O)COc1cc(N2C(=O)C3=C(CCCC3)C2=O)c(F)cc1Cl` [Flumiclorac-pentyl], for which the AC50 is 52.5 µM.

Consider `O=C(O)c1cccnc1Nc1cccc(C(F)(F)F)c1` [Niflumic acid], for which the AC50 was 20.3 µM.

As for `CCN(Cc1c(F)cccc1Cl)c1c([N+](=O)[O-])cc(C(F)(F)F)cc1[N+](=O)[O-]` [Flumetralin], the AC50 amounted to 39.8 µM.

Take `CCCCOCCOC(=O)c1ccccc1C(=O)OCCOCCCC` [Bis(2-butoxyethyl) phthalate]: the AC50 was 67.1 µM.

On to `O=C(CCC1CCN(Cc2ccccc2)CC1)c1ccc2c(c1)NCCCC2` [Zanapezil fumerate], for which the concentration at half-maximal activity (AC50) worked out at 12.4 µM.

On to `O=C(O)c1nn(Cc2ccc(Cl)cc2Cl)c2ccccc12` [Lonidamine], for which the AC50 was greater than 50 µM.

As for `CCC(C)c1cc(C(C)(C)C)c(O)c(C(C)(C)C)c1` (centres unmarked) [4-(Butan-2-yl)-2,6-di-tert-butylphenol], the AC50 came out at 23.6 µM.

For `CC(C)(C)C(=O)OCOP(=O)(COCCn1cnc2c(N)ncnc21)OCOC(=O)C(C)(C)C` [Adefovir dipivoxil], the AC50 came out at 46.6 µM.

On to `CCCc1c(OCCCOc2ccc(OCC(=O)O)cc2)ccc(C(C)=O)c1O` [4-[3-(4-Acetyl-3-hydroxy-2-propylphenoxy)propoxy]phenoxy-acetic acid], for which the AC50 is 85.9 µM.

Turning to `C#Cc1cccc(Nc2ncnc3cc(OCCOC)c(OCCOC)cc23)c1` [Erlotinib], the AC50 amounted to 21.9 µM.
